In article PMC5540273 (PLoS ONE, 2017):

system: T1, PRKR; settings: concentration: 1 μM,replicates: in singlicate; n = 1
T1 construct: gene EIF2AK2
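Further: KINOMEscan kinase panel screen.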

In order of falling “%Inh” value:
1. Cc1nnc(-c2ccc3occ(-c4ccc(S(C)=O)cc4)c3n2)o1 (stereo not drawn)  56%
2. CC(C)c1nc(-c2cccc(NS(=O)(=O)c3ccccc3)c2)c(-c2ccnc(Nc3ccc4c(c3)CN(C)CC4)n2)s1 [GSK1649598]  29%
3. CCNCC(Cc1ccccc1)NC(=O)c1cc(Br)c(-c2ccnc3[nH]ccc23)s1.Cl.Cl (stereo not drawn) [GSK1383280]  22%
4. CN1CCN(CCCNc2nccc(-c3c(-c4ccc(F)cc4)nn4cc(C(N)=O)ccc34)n2)CC1 [GW622475]  2%
5. C[C@@H](Oc1cc(-n2cnc3cc(-c4ccncc4)ccc32)sc1C(N)=O)c1ccccc1Cl [GSK479719]  0%
6. COc1cc2nccc(Nc3ccc(Oc4ccccc4)cc3)c2cc1OC.Cl [GI261656]  0%
7. COc1cccc(OC)c1C(=O)Nc1cccc(-c2nn3ccccc3c2-c2ccnc(Nc3cccc(F)c3)n2)c1 [GSK361065]  0%
8. COc1cc(Nc2nccc(N3CCC(NC(=O)c4cccc(C#N)c4)C3)n2)cc(OC)c1OC (stereo not drawn) [GSK1379751]  0%
9. O=C(Nc1cccc(C(F)(F)F)c1)c1cccc(Oc2ccc3nccn3n2)c1  0%
10. CC(=O)c1c(-c2ccncc2)[nH]c(-c2ccncc2)c1C [GW493036]  0%
11. COC(=O)c1cccc(NC(=O)NC2CCN(c3ccnc(NCc4ccc(F)cc4)n3)CC2)c1 [GSK1379860]  0%

system: PRKX; settings: concentration: 1 μM,replicates: in singlicate; n = 1

In order of falling “%Inh” value:
1. CCNCC(Cc1ccccc1)NC(=O)c1cc(Br)c(-c2ccnc3[nH]ccc23)s1.Cl.Cl (stereo not drawn) [GSK1383280]  95.6%
2. CS(=O)(=O)Nc1ccc(-c2ccnc3[nH]ccc23)cc1 [GSK993273]  42%
3. Cc1ccn2nc(-c3ccc(F)cc3)c(-c3ccncc3)c2c1.Cl [GW457859]  21%
4. COc1cccc(C2=C(Nc3cccc(Cl)c3)C(=O)NC2=O)c1 [SB-341556]  21%
5. Cl.c1ccc(Oc2ccc(Nc3ccnc4cc(-c5ccc(CN6CCNCC6)o5)ccc34)cc2)nc1 [GW567142]  20%
6. O=C(Nc1cccc(C(F)(F)F)c1)c1cccc(Oc2ccc3nccn3n2)c1  17%
7. COC(=O)Nc1nc2cc(Oc3ccc(NC(=O)Nc4cc(C(F)(F)F)ccc4Cl)cc3)ccc2[nH]1.Cl [GW697465]  15%
8. N#Cc1cccc(C(=O)NC2CCN(c3ccnc(Nc4ccc(F)cc4)n3)C2)c1 (stereo not drawn) [GSK1379708]  14%
9. Cc1ccc(CC(=O)N2CCc3cc(-c4cn(C)c5ncnc(N)c45)ccc32)cc1 [GSK2634758]  12%
10. COC(=O)c1cccc(NC(=O)NC2CCN(c3ccnc(NCc4ccc(F)cc4)n3)CC2)c1 [GSK1379860]  9%
11. CCOC(=O)N1CCC(n2cnc(-c3ccc(F)cc3)c2-c2ccnc(N)n2)CC1 [SB-219952]  8%
12. CN1CCN(CCCNc2nccc(-c3c(-c4ccc(F)cc4)nn4cc(C(N)=O)ccc34)n2)CC1 [GW622475]  8%
13. CC(C)c1nc(-c2cccc(NS(=O)(=O)c3ccccc3)c2)c(-c2ccnc(Nc3ccc4c(c3)CN(C)CC4)n2)s1 [GSK1649598]  5%
14. Cn1cc(-c2cccc3c(N)c(C(N)=O)nnc23)cn1  3%
15. C[C@@H](Oc1cc(-n2cnc3cc(-c4ccncc4)ccc32)sc1C(N)=O)c1ccccc1Cl [GSK479719]  2%
16. Cn1ccc2ncnc(Oc3ccc(NC(=O)Nc4ccnc(C(F)(F)F)c4)c(Cl)c3)c21  1%
17. CS(=O)(=O)c1cccc(CNc2nc(Nc3ccc4c(c3)[C@@H]3C[C@@H]4CNC3=O)ncc2C(F)(F)F)c1  0%
18. CNC(=O)c1ccccc1Nc1nc(Nc2cccc(CS(C)(=O)=O)c2)ncc1C.O=CO [GSK1520489]  0%
19. Cn1ccc2ncnc(Oc3ccc(NC(=O)Nc4cccc(C(F)(F)F)c4)c(Cl)c3)c21  0%
20. CN1CCN(CCNc2nc3cc(Oc4ccc(NC(=O)Nc5cc(C(F)(F)F)ccc5F)cc4)ccc3[nH]2)CC1.Cl.Cl [GW768504]  0%
21. O=C(NCC1CC1)c1ccc(-c2cc(C(=O)NC3CC3)ccc2F)cc1 [GW810445]  0%
22. FC(F)(F)c1cc(Br)cc(Nc2nccc(-c3cnn4ncccc34)n2)c1 [GW810578]  0%
23. C[C@@H](Oc1cc(-n2cnc3cc(-c4cnn(C)c4)ccc32)sc1C(N)=O)c1ccccc1Cl [GSK580432]  0%
24. Cn1ccc2ncnc(Oc3ccc(NC(=O)Nc4cncc(C(F)(F)F)c4)c(Cl)c3)c21  0%
25. O=C(Nc1n[nH]c2cc(-c3ccco3)ccc12)C1CC1 [SB-737447]  0%
26. OCCn1cc(-c2cnc3nnn(Cc4ccc5ncccc5c4)c3n2)cn1  0%
27. Cc1ccc(Nc2ccnc(Nc3ccc4c(c3)CS(=O)(=O)C4)n2)cc1O.Cl [GW579362]  0%
28. Cn1ccc2ncnc(Oc3ccc(NC(=O)Nc4cccc(C(F)(F)F)c4)c(F)c3)c21  0%
29. CCn1c(-c2nonc2N)nc2cncc(Br)c21 [SB-738004]  0%
30. CS(=O)c1ccc(-c2coc3ccc(-c4n[nH]c(=O)o4)cc23)cc1 (stereo not drawn)  0%
31. C[C@@H]1CCN(C(=O)N2CCCC2)C[C@@H]1N(C)c1ncnc2[nH]ccc12  0%
32. Cc1ccc2c(-c3ccnc(Nc4ccc(C(F)(F)F)cc4)n3)cnn2n1 [GW819776]  0%
33. Cc1nnc(-c2ccc3occ(-c4ccc(S(C)=O)cc4)c3n2)o1 (stereo not drawn)  0%
34. COc1cc2nccc(Nc3ccc(Oc4ccccc4)cc3)c2cc1OC.Cl [GI261656]  0%
35. COc1cccc(OC)c1C(=O)Nc1cccc(-c2nn3ccccc3c2-c2ccnc(Nc3cccc(F)c3)n2)c1 [GSK361065]  0%
36. COc1cc(Nc2nccc(N3CCC(NC(=O)c4cccc(C#N)c4)C3)n2)cc(OC)c1OC (stereo not drawn) [GSK1379751]  0%
37. CC(=O)c1c(-c2ccncc2)[nH]c(-c2ccncc2)c1C [GW493036]  0%
